The results in this text go back to paper PMC7819943, “Rice protein-binding microarrays: a tool to detect cis-acting elements near promoter regions in rice”.

The full ranking holds about 68,000 sequences; the median of “fluorescence intensity (a.u.)” is about 9,100, and the highest 2% start at about 16,000. The sample holds the highest values, similar sequences and a random draw of the others, so the mix is not that of the screen.

The target of the assay is OsWRKY34 (Oryza sativa, UniProt Q0JBA9 1-250). In words: protein-binding microarray (RPBM); PBS, 2% BSA, 51.3 ng/ul salmon testes DNA, 50 uM zinc acetate, 200 nM TF, 25 C, 1 h; high values mean tight binding. The settings on record: protein: recombinant; tags: N-terminal polyhistidine and DsRed monomer fusion (pET32a); label: CyDye5-dUTP incorporated in the synthesized complementary strand; 3' TTTTT single-stranded linker to array surface; dsDNA, one strand shown. The method in brief: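 A custom Agilent array was converted to double-stranded form by primer extension with Cy5-dUTP and blocked with 2% BSA. Protein at 200 nM in PBS with 2% BSA, salmon testes DNA and 50 µM zinc acetate was applied for 1 h at 25 °C, followed by washing. The proteins were polyhistidine–DsRed N-terminal fusions of transcription factors, expressed in E. coli BL21-CodonPlus and Ni–NTA-purified. The binding signal is per-feature fluorescence intensity (arbitrary units) from an Axon 4000B scanner.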
Chain of OsWRKY34 (Q0JBA9 entry or part of it): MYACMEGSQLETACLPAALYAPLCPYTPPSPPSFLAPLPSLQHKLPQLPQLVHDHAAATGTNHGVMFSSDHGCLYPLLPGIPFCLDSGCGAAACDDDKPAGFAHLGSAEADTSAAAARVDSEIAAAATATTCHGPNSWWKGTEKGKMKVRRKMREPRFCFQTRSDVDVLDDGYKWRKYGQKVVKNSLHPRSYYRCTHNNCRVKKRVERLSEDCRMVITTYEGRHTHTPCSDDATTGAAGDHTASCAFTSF
“CGGCCGTCCGCCATCTGCAAAAGGTGTTTTTTCACATGCCCGGAGTCACCTAGTGCAG”: the binding signal was 8560 fluorescence intensity (a.u.). Turning to “ATCAAGCCGAATAGTGCTGACATCTTCATTCTGGTTTTTTCGGAGTCACCTAGTGCAG”, the binding signal is 9510 fluorescence intensity (a.u.). With “ACTCCCTCCTTCCCTAAATGTTTGACACCGTTGACTTTTTCGGAGTCACCTAGTGCAG”, the binding signal was 19600 fluorescence intensity (a.u.). For “AAATCTGTAGCCCGCTGCTTTTCTCTCTCCTTATTTATCTCGGAGTCACCTAGTGCAG”, the binding signal is 11200 fluorescence intensity (a.u.).

For the sequence “CCCCACATTTTCTTTCACCTTCTCTTCCATTCCACCTCTCCGGAGTCACCTAGTGCAG”, the binding signal was 10100 fluorescence intensity (a.u.). As to “AATTAGTTCCTGGACTTTGTGTATTACTAGTACTACTCCACGGAGTCACCTAGTGCAG”, the binding signal was 8570 fluorescence intensity (a.u.). For “ATCAGCCTCATGCCCTTGTAGTCCATCGATCTGTCAGATCCGGAGTCACCTAGTGCAG”, the binding signal was 13300 fluorescence intensity (a.u.).

As to “AGTCAGTGACATCTATCTTTTCATCGATGTGTCTATTGCCCGGAGTCACCTAGTGCAG”, the binding signal was 8640 fluorescence intensity (a.u.). Take “CTCCGTCCCATAATATAAGGGATTTTGACTTTTTACTTGCCGGAGTCACCTAGTGCAG”: the binding signal was 11200 fluorescence intensity (a.u.). As for “ACATTAACTAAATGGTGGAGGGCAGGGGTTCGTCTTTCTTCGGAGTCACCTAGTGCAG”, the figure is 13600 fluorescence intensity (a.u.); as for “CACATGTCATTGTCACACACACGCGCGCCCCATTGGACATCGGAGTCACCTAGTGCAG”, 9860 fluorescence intensity (a.u.). Turning to “CTCTCTCTTCTTCTTCGTGTTGTTGTTTCTCTCTCTGTCTCGGAGTCACCTAGTGCAG”, the binding signal is 11700 fluorescence intensity (a.u.). To “TGTGGTGGAGGCCGGCTGGGTTCTCTTGGGGTTTGGCCGGCGGAGTCACCTAGTGCAG” belongs 10400 fluorescence intensity (a.u.); to “CCTCTTGCTATGTGCTGCTCTTCCTTGTTCTTCTTGCCTACGGAGTCACCTAGTGCAG”, 10800 fluorescence intensity (a.u.); to “ATGTTTTTTTTTGGGTCGCTTTCTTTGTGTGTGTATATATCGGAGTCACCTAGTGCAG”, 16400 fluorescence intensity (a.u.). As for “GCATCGTGGGGTGTGGGTGGCGGTTTTGGAGGGGAGAGGTCGGAGTCACCTAGTGCAG”, the figure is 23200 fluorescence intensity (a.u.); as for “TATCTTAGGGCATGTTTGGTTGTACGGATCGTACCTGACTCGGAGTCACCTAGTGCAG”, 9620 fluorescence intensity (a.u.); as for “TTTAATATATAACACCGTTGACTTTTTATCAAACGTTTGACGGAGTCACCTAGTGCAG”, 23400 fluorescence intensity (a.u.). With “TACTCCTCGTCATTTTGGTTTTGGTTTTGGTTTGGGTGGTCGGAGTCACCTAGTGCAG”, the binding signal was 10400 fluorescence intensity (a.u.). With “GATCCGCATCACTGATTCACTGCACTTCGCCCGCCGTCTGCGGAGTCACCTAGTGCAG”, the binding signal was 9810 fluorescence intensity (a.u.). In the case of “ACCCTAGCCACCCCGCGTCGCCCGCCTCGGCGCGCCCAAACGGAGTCACCTAGTGCAG”, the binding signal is 9260 fluorescence intensity (a.u.).

Turning to “GGTCCATCACTCCAAGGTCAGTGCTTTTTTATTTACTCTACGGAGTCACCTAGTGCAG”, the binding signal is 14600 fluorescence intensity (a.u.). To “CGGCGGCGGCGGCGGCGGCGGCGGAGGTGGTGTGGGTGGGCGGAGTCACCTAGTGCAG” belongs 8220 fluorescence intensity (a.u.); to “ATTTCTGCAGACCCATTTTGCTTTTGAAACACTGCTGATTCGGAGTCACCTAGTGCAG”, 9790 fluorescence intensity (a.u.).

Turning to “GACCCACCACCACCACCACGCCGCGAGCACGCGAGCGAACCGGAGTCACCTAGTGCAG”, the binding signal was 8880 fluorescence intensity (a.u.). For the sequence “AATGATGTTGTTGACTTTTAAAATAACGTATGGCCGTTCACGGAGTCACCTAGTGCAG”, the binding signal was 8770 fluorescence intensity (a.u.). On to “CACCTGACCCATTCTTGCTTACCTTATATTTAGCATACTCCGGAGTCACCTAGTGCAG”, for which the binding signal was 8160 fluorescence intensity (a.u.). As for “ATGACGTCCAAAGCTTCACCTTTTTTTTTATATATAAACCCGGAGTCACCTAGTGCAG”, the figure is 8260 fluorescence intensity (a.u.); as for “CGCCGCCCATCTTGTCCCAATTCGGCTCCTATAAATTTCCCGGAGTCACCTAGTGCAG”, 8750 fluorescence intensity (a.u.); as for “TATTTTAGTGCAAGGGGCGGGCGGGCGCGGTAGAAGTCAACGGAGTCACCTAGTGCAG”, 18200 fluorescence intensity (a.u.).

As to “GGTGTGTTTGGCAAATGAGTTATGAGAGGTGTGATTGTTACGGAGTCACCTAGTGCAG”, the binding signal was 8860 fluorescence intensity (a.u.). Turning to “CGGCTCGGCTCGGCTCGCGCGGCGGCGGCGGCGGGGCGGCCGGAGTCACCTAGTGCAG”, the binding signal was 8890 fluorescence intensity (a.u.). With “TGCGGCTTTGATTTGCGGGGTTCACACACGAGTAATTGCACGGAGTCACCTAGTGCAG”, the binding signal is 10900 fluorescence intensity (a.u.). Turning to “TATATCTCGTGGTTTGTGGGTTCTTTTCACTTGTTCAGTGCGGAGTCACCTAGTGCAG”, the binding signal is 14000 fluorescence intensity (a.u.).

As to “CACACACACTCCACTACTCCACTGCACTGCAGTCTCTCTCCGGAGTCACCTAGTGCAG”, the binding signal was 10100 fluorescence intensity (a.u.).

With “GGTGTTAGCTTTAGGTTTTGGTGTTTGGTTGGGTAATTTTCGGAGTCACCTAGTGCAG”, the binding signal is 17300 fluorescence intensity (a.u.). As for “GTATCAGTGTATAAGTTTGAGCACCATTTTTCCATGATCTCGGAGTCACCTAGTGCAG”, the figure is 9200 fluorescence intensity (a.u.); as for “TCTCGCTCGTTTTACCGCAGCATTTTGTTGTTGCTCTAGCCGGAGTCACCTAGTGCAG”, 8620 fluorescence intensity (a.u.); as for “GCAACTGATAGACTAACTTGTCCGGTCCTGTTTTGGAATCCGGAGTCACCTAGTGCAG”, 10200 fluorescence intensity (a.u.).

As for “CTTCCCTAAATGTTTGACACCGTTGACTTTTTAAAATATACGGAGTCACCTAGTGCAG”, the binding signal was 10500 fluorescence intensity (a.u.). Turning to “TTCACCCTCACTTTATTCATCTATAGTAGTTTCATCAGTTCGGAGTCACCTAGTGCAG”, the binding signal is 8060 fluorescence intensity (a.u.). For the sequence “CGCTGTTGACTTTTTTAAAAATGTTTGACCGTTCATCTTACGGAGTCACCTAGTGCAG”, the binding signal was 33600 fluorescence intensity (a.u.). On to “CTTCCTTCCTAACGTATCGCCCACATTCCTCCACGTCTCCCGGAGTCACCTAGTGCAG”, for which the binding signal was 8980 fluorescence intensity (a.u.). For the sequence “TGGCCGGGAGGGTTGGCCCTTGTGGTTTCGGGGTTTGGTTCGGAGTCACCTAGTGCAG”, the binding signal was 15900 fluorescence intensity (a.u.). Take “TTGTTGTTTTTCGGTACTGTTGATTGAATTAGTGTTATGTCGGAGTCACCTAGTGCAG”: the binding signal is 8120 fluorescence intensity (a.u.). As for “TTGTTGATTTTTTTTCAGAATTTTTATCACTATTTGTCTTCGGAGTCACCTAGTGCAG”, the figure is 8570 fluorescence intensity (a.u.); as for “GTGCGGTTTTTCTCCTGGTTCTTTTGTGTACTTTATACCACGGAGTCACCTAGTGCAG”, 18200 fluorescence intensity (a.u.). In the case of “CCTTGCCTAGTCGCTGCTGCTGTTTATAAATTTCAACTCCCGGAGTCACCTAGTGCAG”, the binding signal is 8810 fluorescence intensity (a.u.). Turning to “TCTTGACCAACGTTTAACCATTCGTTTTATTTAAAATTTTCGGAGTCACCTAGTGCAG”, the binding signal is 9450 fluorescence intensity (a.u.). With “TGGTGACGATGGTGATGTTCTTGTTGTTGGTTTTTCCTTTCGGAGTCACCTAGTGCAG”, the binding signal is 9530 fluorescence intensity (a.u.).

With “GTTTATTGTATTTGGAGTAAGTGATTGTAACTTTTTTTTACGGAGTCACCTAGTGCAG”, the binding signal is 9200 fluorescence intensity (a.u.). Consider “CTCTCTCTATCCATCTCTTTCTCTCTCTCTTACACAACAACGGAGTCACCTAGTGCAG”, for which the binding signal is 8150 fluorescence intensity (a.u.). Turning to “CCTCACGCAATTCCACAACTGCTGCTCCCACCCTCATCAGCGGAGTCACCTAGTGCAG”, the binding signal was 9580 fluorescence intensity (a.u.). As to “AACGCTATTTATTTTTTAAACATGTTTGATCGTTCGTCTTCGGAGTCACCTAGTGCAG”, the binding signal is 10200 fluorescence intensity (a.u.).
